Where “and” joins values, the source holds several entries; their conditions need not be identical. Identical values can stand only once. Inconclusive results are not listed. Where a structure was tested more than once in an assay, its records may differ in their call. Calls of active or inactive are those of the source. Unless noted, calls follow the shape of the dose curve; as a rule, active = well fitted curve in the direction sought with a large enough effect; inconclusive = small, poorly fitted or top-dose-only effect, or another doubt; inactive = no such curve, though single readings can be large; an effect the other way counts as inactive or inconclusive.
Tests used:
Tov-21-G = assay: Primary qHTS to identify gynecologic anti-cancer compounds using libraries of approved drugs and bioactive compounds (AID 1345084); conditions: Gynecologic cancer cell panel viability, ATPlite luminescence, 48 h; series mostly up to 57.5 µM; also: nearly all actives have a fitted effect of over 55% in size; also: potency is read from the fitted curve at half-maximal effect; as to activity change, negative = cytotoxicity: % is scaled to controls: 0 for no effect and ±100 for the full control effect
Outline: (§1)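 Measured: luminescence after ATPlite addition (15 min, RT). Exposure: 48 h, 37 C, 5% CO2.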

Tov112D = assay: as above; conditions: Gynecologic cancer cell panel viability, ATPlite luminescence, 48 h; series mostly up to 57.5 µM
Outline: as §1

[1] = Drug repurposing screens with cells derived from glioblastoma tumor samples (AID 1345199); conditions: GBM patient neurospheres viability, ATP luminescence, 48 h; also: nearly all actives have a fitted effect of over 40% in size; also: potency is read from the fitted curve at half-maximal effect; as to activity, negative = cell killing: % is scaled to controls: 0 for no effect and ±100 for the full control effect
Outline: (§2)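 Primary testing used CD133+ neurospheres from four GBM patients, seven concentrations, 48 h exposure and ATP-based viability; confirmation added three slower-growing patient lines.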

astro = assay: as above; conditions: viability, ATP luminescence, 48 h; series mostly up to 45.9 µM
Outline: as §2

[2] = biological target: Nuclear receptor subfamily 1 group I member 2 (Rattus norvegicus) (UniProt Q9R1A7); assay: qHTS assay for small molecule activators of the rat pregnane X receptor (rPXR) signaling pathway (AID 651751; call rule not given here; also: 0% is about no effect); conditions: rPXR reporter cells, luciferase (One-Glo), 24 h
[3] = qHTS assay for small molecule activators of the human pregnane X receptor (PXR) signaling pathway (AID 720659; call rule not given here; also: 0% is about no effect)
[4] = qHTS assay to identify inhibitors of the type 1 interferon - major histocompatibility complex class I in skeletal muscle: Counter screen cell viability and HiBit confirmation (AID 1347412); conditions: iHSKM muscle cells + IFN-b, HiBiT or CellTiter-Glo, 24 h; Potency: HiBiT unless noted; Viability, at 45.9 µM (top of the series); also: % is scaled to controls: 0 for no effect and ±100 for the full control effect; nearly all actives have a fitted effect of over 60% in size
Outline: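 Human myoblast knock-in line, 4.0 ng/ml IFN-beta stimulation, 24 h compound treatment. Endpoints: HiBiT lytic luminescence (HLA-B level) and CellTiter Glo (ATP). Dosing 12 concentrations, 3-fold steps, 46 uM highest final.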

[5] = at 46.1 µM (top of the series), tumour line C
[6] = at 20 µM (top of the series), tumour line C
[7] = at 21.2 µM (top of the series), tumour line B
[8] = at 21.2 µM (top of the series), tumour line D
[9] = at 45.9 µM (top of the series), tumour line B
[10] = at 45.9 µM (top of the series), tumour line D

Sequence of Nuclear receptor subfamily 1 group I member 2 (Rattus norvegicus) (Q9R1A7 whole entry, looked up): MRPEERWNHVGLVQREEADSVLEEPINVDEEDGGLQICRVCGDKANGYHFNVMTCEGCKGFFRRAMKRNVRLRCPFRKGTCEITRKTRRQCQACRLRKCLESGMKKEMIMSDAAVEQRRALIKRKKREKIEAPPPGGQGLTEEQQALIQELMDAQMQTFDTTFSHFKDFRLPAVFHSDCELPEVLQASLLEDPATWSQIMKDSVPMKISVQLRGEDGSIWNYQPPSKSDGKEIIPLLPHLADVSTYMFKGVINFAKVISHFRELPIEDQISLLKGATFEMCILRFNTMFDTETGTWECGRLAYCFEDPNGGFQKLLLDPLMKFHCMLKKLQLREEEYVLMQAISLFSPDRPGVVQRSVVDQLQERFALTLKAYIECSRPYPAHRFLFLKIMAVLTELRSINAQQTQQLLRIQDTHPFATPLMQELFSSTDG

CC(=O)O[C@]1(C(C)=O)CC[C@H]2[C@@H]3C[C@H](C)C4=CC(=O)CC[C@]4(C)[C@H]3CC[C@@]21C
active: Potency ([1]; tumour line A) 17.8 µM
inactive: Potency (Tov-21-G) | Potency (Tov112D) | activity, negative = cell killing [1, 5] -19.7% | Potency (astro)

CC(C)N=C(N)/N=C(\N)Nc1ccc(Cl)cc1
inactive: Potency (Tov-21-G) | Potency (Tov112D) | activity, negative = cell killing [1, 6] -3.45% | activity, negative = cell killing [1, 7] -11.2% | activity, negative = cell killing [1, 8] -20.6% | Potency (astro)

CC1(C)OC[C@@H](COC(=O)CCc2ccc(OC[C@@H](O)CNCCNC(=O)N3CCOCC3)cc2)O1
inactive: Potency (Tov-21-G) | Potency (Tov112D) | activity, negative = cell killing [1, 9] -1.97% and -1.33% | activity, negative = cell killing [1, 10] -8.36% and -5.13% | activity, negative = cell killing [1, 5] 1.06% and -5.37% | Potency (astro)

CCOC(=O)c1cccc(N)c1
inactive: Potency (Tov-21-G) | Potency (Tov112D) | activity, negative = cell killing [1, 9] -17.6% | activity, negative = cell killing [1, 10] 2.11% | activity, negative = cell killing [1, 5] -0.117% | Potency (astro)

CCCCOc1ccc(C(=O)CCN2CCCCC2)cc1
active: Potency ([1]; tumour line A) 4.47 µM
inactive: Potency (Tov-21-G) | Potency (Tov112D) | activity, negative = cell killing [1, 6] -2.49% | Potency (astro)

CCCCCCc1ccc(O)cc1O
inactive: Potency (Tov-21-G) | Potency (Tov112D) | activity, negative = cell killing [1, 9] -28.1% | activity, negative = cell killing [1, 5] -19.2% | max response [2] -4.98% and -0.286% | outcome [3]
active: Potency ([1]; tumour line A) 10 µM

CN(C)CCCOc1nn(Cc2ccccc2)c2ccccc12
inactive: Potency (Tov112D) | activity, negative = cell killing [1, 6] -16.8% | Potency (astro)
active: Potency ([1]; tumour line A) 1.58 µM | Potency ([1]; tumour line D) 7.08 µM
31.6 µM (active) and inactive: Potency (Tov-21-G)

CC(=O)OCC(=O)[C@@]1(OC(C)=O)[C@@H](C)C[C@H]2[C@@H]3C[C@H](F)C4=CC(=O)C=C[C@]4(C)[C@@]3(F)[C@@H](O)C[C@@]21C
inactive: Potency (Tov-21-G) | Potency (Tov112D) | activity, negative = cell killing [1, 9] -11.4% | activity, negative = cell killing [1, 10] 4.06% | activity, negative = cell killing [1, 5] -10.3% | Potency (astro) | Potency [4]

CC(=O)[C@H]1CC[C@H]2[C@@H]3C[C@H](C)C4=CC(=O)CC[C@]4(C)[C@H]3[C@@H](O)C[C@]12C
inactive: Potency (Tov-21-G) | Potency (Tov112D) | activity, negative = cell killing [1, 6] 12.3% | activity, negative = cell killing [1, 7] -24.6% | Potency (astro)

CCN(CC)CCOC(=O)C(c1ccccc1)C1CCCCC1 (stereo unspecified)
active: Potency ([1]; tumour line A) 20 µM
inactive: Potency (Tov-21-G) | Potency (Tov112D) | activity, negative = cell killing [1, 9] -15% | Potency (astro)

CC/C(=C(/CC)c1ccc(O)cc1)c1ccc(O)cc1
inactive: Potency (Tov-21-G) | Potency (Tov112D) | activity, negative = cell killing [1, 9] -24.8% | activity, negative = cell killing [1, 5] -3.33% | max response [2] 1.62% and -5.34%
active: Potency ([1]; tumour line A) 14.1 µM

O=C1OC(c2ccc(O)cc2)(c2ccc(O)cc2)c2ccccc21
inactive: Potency (Tov-21-G) | Potency (Tov112D) | activity, negative = cell killing [1, 9] -16.9% | activity, negative = cell killing [1, 10] -16.2% | activity, negative = cell killing [1, 5] 2.26% | max response [2] 7.44% and -0.397%

COc1ccc(CN2CCN(C(c3ccc(F)cc3)c3ccc(F)cc3)CC2)c(OC)c1OC
active: Potency ([1]; tumour line A) 3.16 µM | Potency ([1]; tumour line D) 11.2 µM | Potency (astro) 35.5 µM
inactive: Potency (Tov-21-G) | Potency (Tov112D) | activity, negative = cell killing [1, 5] -24.3%

Cc1c(C)n(CCN(C)C)c2ccc(C(=O)OCCN(C)C)cc12
inactive: Potency (Tov-21-G) | Potency (Tov112D) | activity, negative = cell killing [1, 5] -23.7% | Potency (astro)
active: Potency ([1]; tumour line A) 10 µM

NC[C@H]1O[C@H](O[C@H]2[C@H](O[C@@H]3O[C@H](CO)[C@@H](O)[C@H]3O)C(O)[C@H](N)C[C@@H]2N)[C@H](N)[C@@H](O)[C@@H]1O (stereo partly specified)
inactive: activity change, negative = cytotoxicity (Tov-21-G) 9.27% [at 11.6 µM] | activity change, negative = cytotoxicity (Tov112D) 13.5% [at 11.6 µM] | activity, negative = cell killing [1, 7] -5.37% | activity, negative = cell killing [1, 8] 0.454% | Potency (astro)

CN1C(CCl)Nc2cc(Cl)c(S(N)(=O)=O)cc2S1(=O)=O (stereo unspecified)
inactive: Potency (Tov-21-G) | Potency (Tov112D) | activity, negative = cell killing [1, 9] -5.52% | activity, negative = cell killing [1, 10] -2.64% | activity, negative = cell killing [1, 5] -28.6% | Potency (astro)

CN(C/C=C/c1ccccc1)Cc1cccc2ccccc12
inactive: Potency (Tov-21-G) | Potency (Tov112D) | activity, negative = cell killing [1, 9] -26.7% | activity, negative = cell killing [1, 10] -18.5% | activity, negative = cell killing [1, 5] -27.1% | Potency (astro)

CN1CCN(CCCN2c3ccccc3Sc3ccc(S(=O)(=O)N(C)C)cc32)CC1
inactive: Potency (Tov-21-G) | Potency (Tov112D) | activity, negative = cell killing [1, 6] 3.3% | activity, negative = cell killing [1, 7] -12.4% | Potency (astro)
active: Potency ([1]; tumour line A) 7.94 µM

O=S1(=O)c2cccc3cccc(c23)N1CCCN1CCN(c2ccc(F)cc2)CC1
active: Potency ([1]; tumour line A) 12.6 µM
inactive: Potency (Tov-21-G) | Potency (Tov112D) | activity, negative = cell killing [1, 9] -28.9% | Potency (astro)

CCN(CC)CCNC(=O)COc1ccc(Cl)cc1
inactive: Potency (Tov-21-G) | Potency (Tov112D) | activity, negative = cell killing [1, 9] 1.81% | activity, negative = cell killing [1, 10] -18.1% | Potency (astro)

O=c1[nH]c(=O)n([C@H]2C[C@H](O)[C@@H](CO)O2)cc1C(F)(F)F
active: Potency (Tov112D) 11.2 µM
inactive: Potency (Tov-21-G) | activity, negative = cell killing [1, 10] -28.4% | activity, negative = cell killing [1, 5] -13.3% | Potency (astro)

CC1=C(C(=O)O)N2C(=O)[C@@H](NC(=O)[C@H](N)c3ccc(O)cc3)[C@H]2SC1
inactive: Potency (Tov-21-G) | Potency (Tov112D) | activity, negative = cell killing [1, 6] -0.623% | activity, negative = cell killing [1, 7] -10.2% | activity, negative = cell killing [1, 8] -21.8% | Potency (astro)

COc1cc(N)c(Cl)cc1C(=O)NC1CCN(CCCOc2ccc(F)cc2)CC1OC (stereo unspecified)
inactive: Potency (Tov-21-G) | Potency (Tov112D) | activity, negative = cell killing [1, 6] -1.31% | activity, negative = cell killing [1, 7] -11.4% | Potency (astro)
active: Potency ([1]; tumour line A) 5.62 µM

CCCCOc1cc(C(=O)NCCN(CC)CC)c2ccccc2n1
inactive: activity, negative = cell killing [1, 7] -15.3%

CC(=O)N(O)CCCCCNC(=O)CCC(=O)N(O)CCCCCNC(=O)CCC(=O)N(O)CCCCCN
inactive: activity, negative = cell killing [1, 7] -16.9% | activity, negative = cell killing [1, 8] -9.85% | activity, negative = cell killing ([1]; at 21.3 µM (top of the series), tumour line A) -22.8%

CCCCCCCCCCCCCCCC[N+](C)(C)CCN(Cc1ccc(OC)cc1)c1ncccn1
active: Potency ([1]; tumour line B) 14.1 µM

Reference: PubChem BioAssay (NCATS)
